PubChem BioAssay (Tox21)
Where “and” joins values, the source holds several entries; their conditions need not be identical. Equal entries are not always repeated. A structure can be active in one record and inactive in another. Calls of active or inactive are those of the source. Unless noted, calls come from the whole dose curve; as a rule, active = well fitted curve in the direction sought with a large enough effect in the repeat runs; inconclusive = weak or mixed curves; inactive = no such curve, though single readings can be large; an effect the other way counts as inactive or inconclusive.

What was measured:
[1] = qHTS assay to identify small molecule antagonists of the glucocorticoid receptor (GR) signaling pathway - cell viability counter screen (AID 720693); note: nearly all actives have a fitted effect of over 55% in size
[2] = qHTS assay for identifying genotoxic compounds that show differential cytotoxicity against isogenic chicken DT40 cell lines with known DNA damage response pathways - wild type cell line (AID 743012); note: nearly all actives have a fitted effect of over 60% in size; note: potency is the fitted concentration of half-maximal effect
Outline: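 Cytotoxicity in repair-proficient parental chicken DT40 cells serves as the comparator for Rad54/Ku70- and Rev3-deficient lines. Cells were exposed to compounds for 40 h at 37 C/5% CO2, and ATP-based luminescence (CellTiter-Glo) measured viability.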

[3] = qHTS assay for identifying genotoxic compounds that show differential cytotoxicity against isogenic chicken DT40 cell lines with known DNA damage response pathways - Rev3 mutant cell line (AID 743014); note: nearly all actives have a fitted effect of over 55% in size; note: potency is the fitted concentration of half-maximal effect
[4] = qHTS assay for identifying genotoxic compounds that show differential cytotoxicity against isogenic chicken DT40 cell lines with known DNA damage response pathways - Rad54/Ku70 mutant cell line (AID 743015); note: nearly all actives have a fitted effect of over 60% in size; note: potency is the fitted concentration of half-maximal effect
[5] = qHTS assay to identify small molecule antagonists of the androgen receptor (AR) signaling pathway - cell viability counter screen (AID 743033; note: nearly all actives have a fitted effect of over 45% in size; note: potency is the fitted concentration of half-maximal effect)
[6] = biological target: Androgen receptor (Homo sapiens) (UniProt P10275); experiment: qHTS assay to identify small molecule antagonists of the androgen receptor (AR) signaling pathway (AID 743035; active = well fitted inhibition curve with a large enough effect in the signal ratio in the repeat runs, not every such curve was filed as active; inconclusive = weak or mixed curves, or effect the other way; inactive = no such curve, though single readings can be large or run the other way; the % refers to the signal ratio; note: potency is the fitted concentration of half-maximal effect)
Sequence of Androgen receptor (Homo sapiens) (P10275 whole entry, looked up): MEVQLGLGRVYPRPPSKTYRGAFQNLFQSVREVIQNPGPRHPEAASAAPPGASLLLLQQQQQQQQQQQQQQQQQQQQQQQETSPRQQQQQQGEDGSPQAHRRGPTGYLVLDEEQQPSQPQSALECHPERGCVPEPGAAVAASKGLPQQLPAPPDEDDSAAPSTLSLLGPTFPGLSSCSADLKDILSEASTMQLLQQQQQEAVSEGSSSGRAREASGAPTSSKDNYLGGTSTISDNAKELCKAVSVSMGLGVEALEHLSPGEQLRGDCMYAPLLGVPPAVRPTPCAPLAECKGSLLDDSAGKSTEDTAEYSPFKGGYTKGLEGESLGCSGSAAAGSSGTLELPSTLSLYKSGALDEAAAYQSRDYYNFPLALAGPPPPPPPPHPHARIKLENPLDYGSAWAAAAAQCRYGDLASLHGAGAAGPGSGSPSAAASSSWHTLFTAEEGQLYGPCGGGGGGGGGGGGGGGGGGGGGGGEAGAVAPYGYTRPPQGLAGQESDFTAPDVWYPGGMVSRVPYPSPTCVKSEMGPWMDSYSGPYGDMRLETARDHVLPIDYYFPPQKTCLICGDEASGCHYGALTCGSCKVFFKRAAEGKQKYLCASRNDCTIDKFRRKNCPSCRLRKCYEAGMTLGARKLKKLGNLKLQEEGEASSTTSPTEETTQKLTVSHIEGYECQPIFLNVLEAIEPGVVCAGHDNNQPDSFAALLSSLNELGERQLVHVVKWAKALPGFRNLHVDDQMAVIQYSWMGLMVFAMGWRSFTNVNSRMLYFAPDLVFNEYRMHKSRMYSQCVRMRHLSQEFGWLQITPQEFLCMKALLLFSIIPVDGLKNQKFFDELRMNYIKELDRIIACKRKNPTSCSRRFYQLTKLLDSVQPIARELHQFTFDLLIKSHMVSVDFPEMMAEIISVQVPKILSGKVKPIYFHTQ
Outline: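 Steps: seed AR-UAS-bla GripTite HEK293 cells, incubate 4 h at 37C; pin in test compound, then add agonist R1881; incubate 16 h at 37C; add LiveBLAzer B/G FRET substrate, 2 h at room temperature; read fluorescence.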

[7] = biological target: Androgen receptor (Homo sapiens) (UniProt P10275); experiment: qHTS assay to identify small molecule agonists of the androgen receptor (AR) signaling pathway (AID 743036; active = well fitted activation curve with a large enough effect in the signal ratio in the repeat runs, with a control signal flat, not every such curve was filed as active; inconclusive = weak or mixed curves, or effect the other way; inactive = no such curve, though single readings can be large or run the other way; the % refers to the signal ratio)
Outline: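 Quantitative HTS of the Tox21 10K library in HEK293 cells bearing a stably integrated UAS-controlled beta-lactamase reporter. Compound exposure lasted 16 h at 37C. Reporter activity was detected by FRET substrate fluorescence after 2 h at room temperature.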

[8] = biological target: Androgen receptor (Homo sapiens) (UniProt P10275); experiment: qHTS assay to identify small molecule agonists of the androgen receptor (AR) signaling pathway using the MDA cell line (AID 743040; note: nearly all actives have a fitted effect of over 20% in size); conditions: MDA-kb2 AR-luc cells, MMTV luciferase, 16 h; activity change: at 70.3 µM (top of the series), stronger effect = higher value
Outline: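 Agonist activity is measured as luciferase luminescence in human MDA-kb2 cells whose MMTV reporter responds to both AR and GR. Compounds in DMSO incubate 16 h at 37C, 0% CO2, and ONE-Glo is read after 30 min.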

[9] = qHTS assay to identify small molecule antagonists of the androgen receptor (AR) signaling pathway using the MDA cell line - cell viability counter screen (AID 743041; note: nearly all actives have a fitted effect of over 45% in size; note: potency is the fitted concentration of half-maximal effect)
Outline: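 qHTS viability read-out; MDA-kb2 AR-luc; R1881-stimulated; 16 h exposure at 37C, 0% CO2; CellTiter-Fluor, 30 min; fluorescence intensity.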

[10] = biological target: Androgen receptor (Homo sapiens) (UniProt P10275); experiment: qHTS assay to identify small molecule antagonists of the androgen receptor (AR) signaling pathway using the MDA cell line (AID 743042; note: potency is the fitted concentration of half-maximal effect; nearly all actives have a fitted effect of over 55% in size)
Outline: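 MDA-kb2 cells (human breast carcinoma, stably carrying an MMTV-luciferase reporter responsive to AR and GR) were plated at 3,000 cells/well and preincubated 5 hr at 37C, then given compound plus R1881 agonist for 16 h. ONE-Glo luminescence was read.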

[11] = qHTS assay to identify small molecule antagonists of the thyroid receptor (TR) signaling pathway (AID 743065); note: nearly all actives have a fitted effect of over 55% in size; note: potency is the fitted concentration of half-maximal effect
Outline: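 GH3.TRE-Luc rat pituitary cells carrying two TR response elements driving luciferase were plated for 4 h, given compound plus 1 nM T3 (final), and incubated 23.5 h at 37 C. ONE-Glo luminescence measured reporter inhibition; CellTiter-Fluor fluorescence tracked cytotoxicity.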

[12] = test system: thyroid hormone receptor (rat, GH3 cells); experiment: qHTS assay to identify small molecule agonists of the thyroid receptor (TR) signaling pathway (AID 743066; calls by dose curve)
[13] = biological target: Estrogen receptor (Homo sapiens) (UniProt P03372); experiment: qHTS assay to identify small molecule antagonists of the estrogen receptor alpha (ER-alpha) signaling pathway (AID 743069; active = well fitted curve in the direction sought with a large enough effect in the signal ratio in the repeat runs, not every such curve was filed as active; inconclusive = weak or mixed curves, or effect the other way; inactive = no such curve, though single readings can be large or run the other way; the % refers to the signal ratio; note: potency is the fitted concentration of half-maximal effect)
Sequence of Estrogen receptor (Homo sapiens) (P03372 whole entry, looked up): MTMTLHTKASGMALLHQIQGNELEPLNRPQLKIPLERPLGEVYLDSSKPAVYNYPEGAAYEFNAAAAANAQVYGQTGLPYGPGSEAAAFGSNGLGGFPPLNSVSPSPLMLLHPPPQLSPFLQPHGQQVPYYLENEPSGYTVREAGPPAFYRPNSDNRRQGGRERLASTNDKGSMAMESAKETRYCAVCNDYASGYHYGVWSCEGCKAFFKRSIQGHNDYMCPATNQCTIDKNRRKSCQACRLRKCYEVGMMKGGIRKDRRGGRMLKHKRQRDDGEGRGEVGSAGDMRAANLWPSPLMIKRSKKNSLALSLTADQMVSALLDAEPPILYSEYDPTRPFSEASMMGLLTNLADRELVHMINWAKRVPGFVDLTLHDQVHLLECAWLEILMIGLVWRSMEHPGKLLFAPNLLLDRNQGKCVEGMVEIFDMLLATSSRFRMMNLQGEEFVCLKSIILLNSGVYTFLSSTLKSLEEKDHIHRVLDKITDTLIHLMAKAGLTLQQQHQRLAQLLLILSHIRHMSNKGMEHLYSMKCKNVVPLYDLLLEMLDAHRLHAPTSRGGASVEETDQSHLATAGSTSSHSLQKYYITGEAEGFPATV
Outline: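 Screening used a UAS-driven beta-lactamase reporter integrated into HEK293 cells expressing ER-alpha, stimulated with 17beta-estradiol alongside test compounds over 18 hr at 37C; signal came from LiveBLAzer B/G FRET fluorescence.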

[14] = qHTS assay to identify small molecule antagonists of the estrogen receptor alpha (ER-alpha) signaling pathway - cell viability counter screen (AID 743074; calls by dose curve; note: nearly all actives have a fitted effect of over 45% in size)
[15] = biological target: Estrogen receptor (Homo sapiens) (UniProt P03372); experiment: qHTS assay to identify small molecule agonists of the estrogen receptor alpha (ER-alpha) signaling pathway (AID 743075; calls by dose curve; note: potency is the fitted concentration of half-maximal effect)
[16] = qHTS assay to identify small molecule antagonists of the estrogen receptor alpha (ER-alpha) signaling pathway using the BG1 cell line (AID 743080; calls by dose curve; note: nearly all actives have a fitted effect of over 25% in size; note: potency is the fitted concentration of half-maximal effect)
Outline: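 Antagonist mode: compounds in DMSO were pinned onto BG1-Luc-4E2 cells alongside 17beta-estradiol agonist, incubated 21.5 h, and ERE-driven luciferase measured with ONE-Glo. Cytotoxicity was multiplexed using CellTiter-Fluor fluorescence.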

[17] = qHTS assay to identify small molecule antagonists of the estrogen receptor alpha (ER-alpha) signaling pathway using the BG1 cell line - cell viability counter screen (AID 743081);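 note: compound given together with 17beta-estradiol as the ER stimulus; nearly all actives have a fitted effect of over 45% in size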; note: potency is the fitted concentration of half-maximal effect
Aromatase (Homo sapiens) = Aromatase (Homo sapiens) (UniProt P11511); experiment: qHTS assay to identify aromatase inhibitors (AID 743083); note: nearly all actives have a fitted effect of over 55% in size; note: potency is the fitted concentration of half-maximal effect
Sequence of Aromatase (Homo sapiens) (P11511 whole entry, looked up): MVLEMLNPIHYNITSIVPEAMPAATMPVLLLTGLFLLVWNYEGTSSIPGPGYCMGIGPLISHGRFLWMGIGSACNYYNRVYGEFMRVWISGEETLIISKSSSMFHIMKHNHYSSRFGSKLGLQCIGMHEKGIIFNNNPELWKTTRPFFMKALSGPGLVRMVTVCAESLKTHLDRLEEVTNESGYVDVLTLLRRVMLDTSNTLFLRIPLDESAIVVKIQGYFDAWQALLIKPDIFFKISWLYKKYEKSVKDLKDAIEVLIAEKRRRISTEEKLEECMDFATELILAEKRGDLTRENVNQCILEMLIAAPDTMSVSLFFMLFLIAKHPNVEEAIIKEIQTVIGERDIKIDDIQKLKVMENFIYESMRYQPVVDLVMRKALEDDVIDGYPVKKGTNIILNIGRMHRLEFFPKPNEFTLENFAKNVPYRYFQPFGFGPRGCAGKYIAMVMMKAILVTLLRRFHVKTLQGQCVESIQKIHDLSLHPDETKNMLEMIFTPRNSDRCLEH

[18] = qHTS assay to identify small molecule antagonists of the thyroid receptor (TR) signaling pathway - cell viability counter screen (AID 743064); note: nearly all actives have a fitted effect of over 50% in size; note: potency is the fitted concentration of half-maximal effect
Outline: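 Rat GH3 pituitary tumor cells stably expressing two TR response elements driving luciferase were plated, rested 4 h, then dosed with library compounds and T3 (1 nM final). After 23.5 h at 37 °C, CellTiter-Fluor was added for 30 min and fluorescence recorded.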

[19] = biological target: Estrogen receptor (Homo sapiens) (UniProt P03372); experiment: qHTS assay to identify small molecule agonists of the estrogen receptor alpha (ER-alpha) signaling pathway using the BG1 cell line (AID 743079); note: nearly all actives have a fitted effect of over 20% in size; note: potency is the fitted concentration of half-maximal effect

Measured: Potency

CC(C)Oc1cc(-n2nc(C(C)(C)C)oc2=O)c(Cl)cc1Cl
active: [2] 5.45 µM | [3] 6.11 µM | [4] 60.3 µM and 4.86 µM | [5] 11 µM | [6] 43 µM and 12.3 µM | [10] 38.6 µM | [11] 67.6 µM | [13] 61.6 µM [inconclusive] | [16] 47.9 µM | Aromatase (Homo sapiens) 60.3 µM and 17.2 µM
inactive: [1] | [7] | [8] | [9] | [12] | [14] | [15] | [17]

CCCCCCCCCCCOC(=O)c1ccccc1C(=O)OCCCCCCCCCCC
inactive: [1] | [2] | [3] | [4] | [5] | [9] | [18] | [11] | [12] | [13] | [14] | [15] | [16] | [17] | Aromatase (Homo sapiens)
26.6 µM (active) and inactive: [19]

Nc1ccc(-c2ccccc2)cc1
inactive and 30.6 µM (active): [4]
active: [19] 25 nM and 10.9 µM
inactive: [1] | [5] | [9] | [18] | [11] | [12] | [13] | [14] | [15] | [17] | Aromatase (Homo sapiens)
inactive and 54.5 µM (active): [2] | [3]

N[C@@H](Cc1ccc(N(CCCl)CCCl)cc1)C(=O)O
active: [2] 944 nM and 8.28 µM | [3] 75 nM and 117 nM | [4] 2.37 µM and 8.28 µM | [18] 10.6 µM and 26.2 µM
inactive: [1] | [5] | [9] | [17]

CC(C)N(C(=O)SCC(Cl)=C(Cl)Cl)C(C)C
inactive: [1] | [5] | [9] | [12] | [14] | [17]
active: [2] 61.1 µM | [18] 47.9 µM | [11] 53.8 µM and 61.1 µM
inactive and 30.6 µM (active): [4]
inactive and 54.5 µM (active): [3]

O=[N+]([O-])c1ccc(O)c([N+](=O)[O-])c1
active: [4] 54.5 µM | [9] 30.8 µM and 61.1 µM | [10] 61.1 µM | [17] 30.8 µM and 30.6 µM
inactive: [1] | [2] | [3] | [5] | [8] | [12] | [13] | [15] | Aromatase (Homo sapiens)

CCOc1cc(C=O)ccc1O
inactive: [1] | [2] | [3] | [4] | [5] | [9] | [18] | [11] | [12] | [14] | [17]

O=P(O)(O)CCCl
inactive: [1] | [2] | [3] | [4] | [5] | [9] | [18] | [11] | [12] | [13] | [14] | [15] | [19] | [16] | [17] | Aromatase (Homo sapiens)

CCN(N=O)C(N)=O
inactive: [1] | [2] | [3] | [4] | [5] | [9] | [11] | [12] | [13] | [14] | [15] | [19] | [16] | [17] | Aromatase (Homo sapiens)

C#C[C@]1(O)CC[C@H]2[C@@H]3CCC4=CC(=O)CC[C@]4(C)[C@H]3CC[C@@]21C
active: [11] 6.86 µM
inactive: [1] | [2] | [3] | [4] | [5] | [9] | [18] | [12] | [14] | [17] | Aromatase (Homo sapiens)

O=S(=O)(Oc1ccc(Cl)cc1)c1ccc(Cl)cc1
inactive: [1] | [2] | [3] | [4] | [5] | [9] | [18] | [11] | [12] | [13] | [14] | [15] | [19] | [16] | [17] | Aromatase (Homo sapiens)

N#CCCCl
inactive: [1] | [2] | [3] | [4] | [5] | [9] | [18] | [11] | [12] | [14] | [17]

CN(C)C(=O)Nc1ccc(Cl)cc1
inactive: [1] | [2] | [5] | [9] | [18] | [11] | [12] | [14] | [17] | Aromatase (Homo sapiens)

CC1(C)C(C=C(Cl)Cl)C1C(=O)OC(C#N)c1cccc(Oc2ccccc2)c1 (stereo not given)
active: [4] 61.1 µM
inactive: [1] | [3] | [5] | [9] | [18] | [12] | [13] | [14] | [15] | [19] | [16] | [17] | Aromatase (Homo sapiens)

Cc1ccc2c(c1N)C(=O)c1ccccc1C2=O
inactive: [1] | [2] | [3] | [5] | [9] | [11] | [12] | [13] | [14] | Aromatase (Homo sapiens)
active: [4] 24.1 µM and 30.6 µM | [15] 389 nM [inconclusive] | [19] 3.03 µM and 4.33 µM | [17] 30.3 µM and 27.3 µM
